Screen size: about 48,000 compounds; about 13,000 (27%) showed an effect of 50% or more. This is one part of the list.
The compounds below were run on Wolbachia pipientis (assay: Anti-Wolbachia Cell-Based Screen). Settings: 5 µM.
Assay type: functional
Design: scale not given: in the data most compounds retested in dose-response had high values

| Compound | Percent Effect [%] |
| --- | --- |
| CCN(Cc1ccncc1)c1cc(C2CCNCC2)nc(C)n1 | 95.16 |
| N#Cc1cc(NC(=O)c2cscn2)ccc1N1CCC(O)CC1 | -15.52 |
| Cc1nc(-c2cccs2)ccc1C(=O)N1CCN(CCO)CC1 | -3.936 |
| O=C(NCCSCc1ccc(Br)s1)C1CCCN(c2cnccn2)C1 (centres undefined) | 1.609 |
| Cc1ccc(S(=O)(=O)N2CCN(C)C3(CCC(=O)N(C)CC3)C2)s1 (centres undefined) | 14.37 |
| CC(C)CN1CCc2[nH]cnc2C12CCN(C(=O)c1cc[nH]n1)CC2 | -17.95 |
| CCNC(=O)N1CC2=CC(C)(C)COc3ccc(OC)c(c32)C1 | 61.47 |
| Cn1ccc2c(ccn2CC(=O)Nc2ccc(Br)cc2)c1=O | 150.6 |
| CN(C)C(=O)C1CCN(c2cncc(-n3cccn3)n2)CC1 | 6.063 |
| CCN(CC)C(=O)[C@@H]1C[C@@H](NC(=O)c2cccc(N(C)C)c2)CN1C | -6.856 |
| O=C(NCc1cccc2cccnc12)N1CCC(n2cncn2)CC1 | -5.707 |
| CNC(=O)c1ccc(Cn2ccnc2S(C)(=O)=O)cc1 | -4.025 |
| Cc1cc(CN2CCCC2c2c(C)nn(C)c2Cl)no1 (centres undefined) | 7.779 |
| O=C(O)C(F)(F)F.O=S1(=O)NCC2(CCN(c3ncccn3)CC2)COc2ccccc21 | 7.267 |
| CCc1ccc(CN2CCC3(CC2)C(=O)N(C)CCN3CC2CC2)cc1.O=C(O)C(F)(F)F | -26.46 |
| Cc1cn2c(CN(C)C(=O)c3ncoc3C)c(C)nc2s1 | -12.17 |
| CC(Oc1ccc(C(=O)NCCNS(C)(=O)=O)cn1)c1ccccc1 (centres undefined) | 12.3 |
| CNC(=O)c1cccc(CN2CCN(C3=NCC(C)(C)S3)CC2)c1 | 103.7 |
| CCOCc1cnc2n1CCN(Cc1nc(C)cs1)C2C.O=C(O)C(F)(F)F (centres undefined) | -1.73 |
| Cc1c(C(=O)N2CCC(C(O)c3ccc(Cl)cc3)CC2)cnn1C (centres undefined) | -1.505 |
| Cn1cc(CN2CCCC(CCc3ccc(F)cc3F)C2)cn1 (centres undefined) | 13.59 |
| COc1ccc(C(C)N(C)Cc2c(C(C)(C)C)[nH]c3ncccc23)cc1 (centres undefined) | 103.1 |
| CN(C)C(=O)CCC[S+]([O-])Cc1ccc(F)c(F)c1 (centres undefined) | -13.45 |

| Compound | Percent Effect [%] |
| --- | --- |
| COCc1nn(CC2CC2)c2c1CN(Cc1cncn1C)CC2.O=C(O)C(F)(F)F | -13.43 |
| CCC(=O)N1CCC2(CC1)CC(CC(N)=O)c1ccc(F)cc12 (centres undefined) | 3.39 |
| O=C(O)C(F)(F)F.O=C1COC2(CCN(CC3CC3)CC2)CN1c1ccccc1 | -2.17 |
| Cn1ccc(C(=O)NC2CCC23CCN(Cc2nccs2)CC3)c1 (centres undefined) | 125.2 |
| COc1ncccc1CN1CCc2[nH]nc(C(=O)N3CCCC3C)c2C1.O=C(O)C(F)(F)F.O=C(O)C(F)(F)F (centres undefined) | 4.676 |
| COCCO[C@H]1CCN(C(=O)c2ccno2)[C@H]1Cc1cnn(C)c1 | -8.767 |
| CCc1oc(C(=O)N2CCCC(c3nnn[nH]3)C2)cc1C (centres undefined) | -3.531 |
| Cc1ccc(C)c(CSc2nnc(C(N)C(C)C)o2)c1.Cl (centres undefined) | 129.6 |
| O=C(c1cccc(F)c1)N1C[C@H]2CCCC(OCc3cccnc3)[C@H]2C1 (some centres undefined) | 7.164 |
| Cc1cn2c(n1)CCC(NC(=O)c1cc(C(C)C)no1)C2 (centres undefined) | 2.478 |
| CCOc1cccnc1C(=O)N1CCC(c2ccccc2OC)C1 (centres undefined) | -1.787 |
| O=C(Nc1nncs1)N1CCCN(C2CCCCC2)CC1 | -4.459 |
| Cn1cccc1C(=O)NCc1cnc2n1CCN(C(=O)N1CCCC1)C2 | 10.49 |
| O=C(NCCCNC(=O)c1ccc(F)cc1F)c1cccc(O)c1 | 113.1 |
| O=C(NCc1cccnc1)[C@H]1CC[C@@H]2[C@@H](CCN2c2ncccn2)O1.O=C(O)C(F)(F)F.O=C(O)C(F)(F)F | -7.451 |
| Cc1noc(C)c1CS(=O)(=O)CC(=O)N(C)Cc1cccc(F)c1 | -54.06 |
| Cc1nc(-c2ccccc2)n(CC(=O)NC(C)C2CC2)n1 (centres undefined) | -16.22 |
| Cc1ccc(-n2nc(C)c3c(C)cc(OCC(=O)NC(C)C)nc32)cc1 | 109.8 |
| O=C(C1CC(F)(F)C1)N1CC[C@H]2OCC[C@@]2(COCC2CC2)C1 | -8.729 |
| CC(C)(CNc1cn[nH]c(=O)c1Cl)c1ccc2c(c1)OCCO2 | 14.36 |
| CC(=O)N1Cc2nc(C(=O)NCCc3cccnc3)oc2C1 | -18.72 |
| CCNC(=O)CN(CC)C(=O)c1cc(-c2cccc(Cl)c2)no1 | -7.468 |
| CN1CCN(C(=O)CCc2ccccc2)Cc2cccnc21.O=C(O)C(F)(F)F | -4.699 |

| Compound | Percent Effect [%] |
| --- | --- |
| Cc1nc(C2CCCN(C(=O)c3sccc3C3CC3)C2)no1 (centres undefined) | -10.65 |
| Cc1nc(CNC(=O)NCCc2ccc(N(C)C)cc2)cs1 | 2.73 |
| CC(C)CNC(=O)[C@H]1CCS(=O)(=O)[C@@H]2CN(Cc3cccnc3)C[C@H]12 | 94.11 |
| CN(C)c1ccnc(N2CCC(NCCOc3ccccc3)CC2)n1 | -8.661 |
| O=C(N1CCCO1)[C@@]12CCO[C@@H]1CCN(Cc1ccccc1)C2.O=C(O)C(F)(F)F | -18.43 |
| Cc1cnc(C)c(N2C[C@H]3OC(=O)N(C4CCCC4)[C@H]3C2)n1 | 94.65 |
| Cc1ccsc1C(=O)N1CCC(c2nccn2Cc2ccncc2)CC1 | -26.92 |
| Cn1cccc1C(=O)NCc1cnc2n1CCN(CC1CCOCC1)C2.O=C(O)C(F)(F)F | 19.82 |
| CCNc1ncc(C)c(-c2cnn(C)c2)n1 | 108.7 |
| Cc1nccn1-c1ccc(N2CCC(N[C@H](C)C(C)C)CC2)cc1 | 17.33 |
| CCCS(=O)(=O)N1CCC2(CC(=O)N(c3cnn(C)c3)C2)C1 (centres undefined) | 9.344 |
| Cc1ccc(NC2CCN(C(=O)C(C(C)C)n3cncn3)CC2)nn1 (centres undefined) | 114.7 |
| CN(C)S(=O)(=O)c1cccc(CNc2cc(CO)ccc2Cl)c1 | -35.79 |
| CCCn1ncc(C(=O)N2CCN(C(=O)c3ccc[nH]3)CC2)c1C | 2.425 |
| Cc1oc(CNC(=O)Cc2ccccc2Cl)cc1C(=O)O | -14.11 |
| C[C@@H]1CN(c2ccc3c(Cl)ccnc3c2F)CC(C(N)=O)O1 (some centres undefined) | -9.196 |
| CN(CCc1ccncc1)C(=O)C1CSCN1C(=O)CC(C)(C)C (centres undefined) | 109.1 |
| CN1CCC2(C=C(C(=O)N(C)C)c3ccccc32)CC1 | 111.1 |
| Cc1occc1C(=O)N1CCC2(CC1)CN(Cc1nccs1)CCO2.O=C(O)C(F)(F)F | -1.97 |
| COC(=O)N1CCN(CCCc2nnnn2-c2ccccc2)CC1 | -41.56 |
| OC(CNC1CCSCC1)c1cccc(OCc2ccccc2)c1 (centres undefined) | 91.01 |
| CC1=N[C@@]2(CC[C@@H]3CN(Cc4cccc(Cl)c4)C[C@@H]32)C(=O)N1CC1CC1.O=C(O)C(F)(F)F | 106.8 |
| Cc1cccc(I)c1C(=O)NCc1ncc[nH]1 | -11.65 |

| Compound | Percent Effect [%] |
| --- | --- |
| Cc1nnc2n1CCN(Cc1csc(-c3cnn(C)c3)n1)C2 | -23.78 |
| CN(C)C[C@H]1OC[C@@H]2CCN(C(=O)c3ccc[nH]3)C[C@@H]21.O=C(O)C(F)(F)F | -11.36 |
| Cc1ncc(CN(C)C(=O)Nc2cccc(C(=O)N3CCOCC3)c2)s1 | -6.788 |
| O=C(C1CCCO1)N1CCC2(CC1)COCCN(Cc1cccnc1)C2.O=C(O)C(F)(F)F.O=C(O)C(F)(F)F (centres undefined) | 128.2 |
| Cc1nc(CN2CCN(C(C)C(=O)NC3CCCC3)CC2)cs1 (centres undefined) | -11.13 |
| CN(C)Cc1cnc(C2CCN(C(=O)c3ccccc3F)C2)[nH]1.Cl (centres undefined) | 151.5 |
| CC(C)CN1CCCC1c1ccc(C(=O)Nc2ccc3[nH]nnc3c2)s1 (centres undefined) | 0.6901 |
| Cc1nc2c(c(NC(C)C)n1)CCN(C(=O)c1cc[nH]n1)CC2.O=C(O)C(F)(F)F | -4.947 |
| COCC(=O)N1CCC2(CC1)CC(OC)c1ccc(F)cc12 (centres undefined) | -1.265 |
| Cc1cc(C)c(C(=O)NCCNc2ncnc3ccccc23)c(=O)[nH]1 | -7.4 |
| Cn1cnc2c1CCN(CC(O)c1ccc(S(C)(=O)=O)cc1)C2 (centres undefined) | 1.592 |
| CCOCC1COCCC12CCN(C(=O)C1=CCCC1)CC2 (centres undefined) | -18.23 |
| CCN(Cc1cccc(-c2ccncc2)c1)S(C)(=O)=O | 22.59 |
| COc1ccc(C(C)NC(=O)NCCCn2cncn2)cc1F (centres undefined) | 3.932 |
| Cc1ccc2cc(C(=O)N3CCN(C(=O)c4ccoc4)CC3)[nH]c2c1 | 0.1699 |
| O=C(CN1CCOC(Cn2cccn2)C1)NC(C1CC1)C1CC1 (centres undefined) | -1.772 |
| Cc1noc(C)c1C(=O)Nc1ccc2ncn(CC(C)C)c(=O)c2c1 | 120.5 |
| Cc1cc(=O)[nH]c(-c2cccc(CN3CCCN4CCCC4C3)c2)n1 (centres undefined) | -8.166 |
| Cc1n[nH]c(C)c1C1COCCN1C(=O)c1cc(Cl)c[nH]1 (centres undefined) | -20.41 |
| CCN(CC)c1ccc2ccc(C(=O)NC3CC3)cn12 | -16.69 |
| Cc1nc(CCNc2ccc(-c3nc(C)c(C)c(=O)[nH]3)cn2)cs1 | 1.722 |
| Cc1noc(C)c1CCC(=O)N1CCCC(n2ccnc2C)C1 (centres undefined) | -0.2444 |
| O=C(NCC(O)c1cccc(O)c1)C1CCN(C2CCCCC2)CC1 (centres undefined) | -14.15 |

| Compound | Percent Effect [%] |
| --- | --- |
| CCCC(C)NC(=O)CCN1C(=O)CCc2cc(F)ccc21 (centres undefined) | -15.19 |
| CN1CCN([C@@H]2CN(C(=O)c3cc4cccc(F)c4[nH]3)C[C@H]2O)CC1 | 104.7 |
| O=C(c1ccncc1F)N1C[C@H]2CC[C@@H]1CN(Cc1cccnc1)C2 | -17.68 |
| O=C1CC2(CCCC2)C(=O)N1CC(O)COCc1ccccc1F (centres undefined) | -41.58 |
| O=C(O)C(F)(F)F.O=C(c1cscn1)N1CCCC2(CCN2Cc2cccc(F)c2)C1 (centres undefined) | 96.65 |
| CC(=O)NCC(=O)N1CCC(C2CCN(Cc3ccc(Cl)cc3)C2)CC1 (centres undefined) | -7.699 |
| CCSc1ncc(CN2CCN(c3ccc(C#N)cc3)C(=O)C2)cn1 | -0.09513 |
| O=C(O)C(c1ccc2c(c1)OCO2)N1CCC(O)(c2cccnc2)CC1 (centres undefined) | -24.46 |
| CCN1CCCC1CN(CCN(C)C)S(=O)(=O)c1ccc(C#N)cc1 (centres undefined) | 2.143 |
| CCCn1ncc2c(C(=O)Nc3cnn(CC)c3C)cc(C3CC3)nc21 | 3.978 |
| CN(C)C[C@@H]1OC[C@H]2CN(Cc3ccoc3)CC[C@H]21.O=C(O)C(F)(F)F.O=C(O)C(F)(F)F | 10.46 |
| O=C(CCc1cc2n(n1)CCCN(CCc1ccccc1)C2)NC1CC1 | 113.2 |
| CC(C)n1nc(CNc2ncccn2)c2c1CN(C)CC2.O=C(O)C(F)(F)F.O=C(O)C(F)(F)F.O=C(O)C(F)(F)F | -10.41 |
| c1ccc2c(NCC3(N4CCOCC4)CCSC3)ncnc2c1 (centres undefined) | -37.37 |
| Fc1ccc(C2(NCc3noc(C4CC4)n3)CCC2)cc1 | 7.462 |
| CCn1c(CN2CCOC(Cn3cccn3)C2)nc2c(F)cccc21 (centres undefined) | -12.64 |
| Cc1nn(-c2cc(Cl)cc(Cl)c2)c(C)c1CCC(=O)O | 123.3 |
| COc1cccc(SCCCn2cnc3c(N)ncnc32)c1 | 97.7 |
| CCC(NC(=O)C(C)(C)C)c1ccccc1C (centres undefined) | 109.5 |
| CSc1ncccc1C(=O)N1C[C@H]2CC[C@@H]1CN(C(C)=O)C2 | 3.365 |
| COCCN1CCN(C)C2(CCN(C(=O)c3ccnnc3)CC2)C1=O.O=C(O)C(F)(F)F | 1.549 |
| Cc1ccc(NC(=O)[C@H]2C[C@H](C(=O)O)CN(CC(C)C)C2)cn1 | 103.8 |
